Compounds with a hit are over-represented: about 4% of the library has one in this group of screens.
KKLEB cytotox – cytotoxicity in KKLEB CF airway cells, primary screen, cytotoxicity control for CF NF-kB inhibitor project, cell-based, uHTS, fluorescence assay plates; activity change (cytotoxicity), % at 5 µM; 360,000 compounds, 0.36% hits; KKLEB CF airway cells viability, ATPlite luminescence, overnight; stronger effect = lower value; cells stimulated with P. aeruginosa culture filtrate;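 active = corrected activity change at or below -50% at 5 µM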
TWEAK Fn14 block – inhibitors of TWEAK-Fn14 signaling, primary screen, luciferase reporter cells, uHTS; TWEAK-stimulated Fn14 reporter cells, luciferase luminescence, 8 h; inhibition, % at 10 µM; 360,000 compounds, 2% hits; in the data active = inhibition above about 50%
Peg3 promoter – Peg3 promoter-driven luciferase inhibitors, primary screen, cell-based, HeLa, luciferase luminescence; HeLa PEG-Prom luciferase reporter, overnight; inhibition, % at 20 µM; 360,000 compounds, 1.7% hits; AID 588405, 2011;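 active = inhibition of at least 50% at 20 µM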
TROY signal inh – inhibitors of TROY-driven NF-kB signaling, primary screen, Q293 LMP1-TROYcd cells, NF-kB luciferase, uHTS; Q293 LMP1-TROYcd NF-kB luciferase reporter, 4 h; inhibition, % at 10 µM; 360,000 compounds, 0.98% hits; AID 1347056, 2019;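 active = compounds whose plate-normalised and pattern-corrected inhibition of the luciferase reporter signal at the single screening dose is 50% or more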
CF NFkB inh – inhibitors of PAF-induced NF-kB signaling, primary screen, cell-based, GFP fluorescence, uHTS. KKLEB NF-kB-GFP reporter, GFP fluorescence overnight. inhibition, % at 5 µM. 360,000 compounds, 0.86% hits;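 active = at least 50% inhibition at 5 µM, scaled per plate between neutral and stimulator controls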;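 note: PAF is a Pseudomonas aeruginosa culture filtrate used as stimulus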
HIF-2a inh – HIF-2a reporter inhibitors, primary screen, luminescence, 786-0 RCC cells. 360,000 compounds, 0.72% hits. inhibition, % at 18.8 µM. AID 624352, 2012. 786-0 RCC cells HIF-2a reporter, luciferase luminescence, overnight;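 active = inhibition of the luminescence signal of 40% or more relative to plate controls, in a single-dose primary screen at 18.75 µM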
A number is an active result; i = inactive; nt = no result shown; ! = not active in a repeat.

SMILES	KKLEB cytotox	TWEAK Fn14 block	Peg3 promoter	TROY signal inh	CF NFkB inh	HIF-2a inh
Cc1ccc(Cl)cc1-c1cc(C(=O)N2CCN(c3ccncc3)CC2)[nH]n1	i	i	i	i	i	i
NC(=Nc1ccccc1)N(c1ccccc1)c1ccccc1	i	i	i	i	i	i
c1ccc(-c2cn3c4c(sc3n2)CCCC4)cc1	-58	89	53!	72	i	i
O=C(NCc1cccc(Cl)c1)c1ccc(S(=O)(=O)Nc2cccc(C(F)(F)F)c2)cc1	i	i	i	55.2	i	i
Cc1ccc(C)c(Cn2c3ccccc3c3cnn(CC(=O)NCc4ccccn4)c(=O)c32)c1	i	i	i	i	i	i
CCOc1ccc2nc(S(=O)(=O)NC(=O)C3(C)CCN3C(=O)c3cc(C)n(C)n3)sc2c1 (stereo not drawn)	i	i	i	i	i	i
Cn1ccc2c(-c3cccc(C=O)c3)cc3c(c21)C1CCC3C1 (stereo not drawn)	i	i	i	64.7	i	i
CCn1cnc2cc(NCc3nc4ccccc4n3C)ccc21	i	86	i	69	i	i
CCC(C)NC(=O)C1CCN(S(=O)(=O)c2cc([N+](=O)[O-])ccc2Cl)CC1 (stereo not drawn)	i	i	i	i	i	i
COc1cc([N+](=O)[O-])ccc1N/C=C/C(=O)c1cccs1	-58	i	i	i	i	i
COCC(C)n1c(C)cc(C(=O)COC(=O)c2c(NC(C)=O)sc(C)c2C)c1C (stereo not drawn)	i	i	i	65.0	i	i
CC(=O)Nc1cccc(OCC(=O)Nc2sccc2C(N)=O)c1	i	i	i	i	i	i
CC(C)[C@@H]1CC[C@@H](C)C[C@H]1OC(=O)C[n+]1cc(-c2ccc(Cl)cc2)n2c1CCCCC2	i	64	i	i	i	i
O=C(COc1ccc(Cl)cc1Cl)NC(=S)N1CCCc2ccccc21	i	58	i	i	i	i
CC[n+]1c(/C=C/c2ccc(N(C)C)cc2)ccc2ccccc21	i	71	i	74	i	i
COc1cccc2cc(-c3nnc(-c4ccccc4)o3)c(=O)oc12	i	73	i	70	i	i
Nc1nccnc1C(=O)OCC(=O)NNC(=O)c1ccccc1	i	i	i	i	i	i
CCCCNC(=O)C(NC(=O)c1ccc(C)cc1)C(=O)c1ccccc1 (stereo not drawn)	nt	nt	nt	nt	nt	i
COc1ccc2[nH]c(C(=O)N3CCC(CO)(Cc4cccc(C(F)(F)F)c4)CC3)c(C)c2c1	i	i	i	52.7	i	i
CCC(C)Sc1ccc(-c2nc3cnccn3c2NC2CCCCC2)cc1 (stereo not drawn)	i	i	91.3	i	i	i
CC(Oc1ccc(F)cc1)C(=O)Nc1cc(S(=O)(=O)N2CCCCC2)ccc1N1CCOCC1 (stereo not drawn)	i	i	i	i	i	i
COc1cc(CC(=O)OCC(=O)c2ccc(F)cc2)cc(OC)c1OC	i	i	i	i	i	i
O=C1CCC[C@@H]2Cc3nc4ccc(Cl)cc4cc3[C@@H]3CCN1[C@H]23	i	i	i	i	i	i
Cc1cc(C(=O)CN2C(=O)C(=O)N(Cc3ccccc3)C2=O)c(C)n1-c1ccc2c(c1)OCCO2	i	51	i	i	i	i
Cc1nc(C)c(-c2csc(Nc3ccc(Cl)cn3)n2)s1	i	57	i	i	i	i
SMILES	KKLEB cytotox	TWEAK Fn14 block	Peg3 promoter	TROY signal inh	CF NFkB inh	HIF-2a inh
COc1cccc(CN(C)CC(=O)Nc2cccc(S(N)(=O)=O)c2)c1OC	i	i	i	i	i	i
COc1ccc(CN2C3CCCC2CC(NC(=O)Nc2ccccc2C)C3)cc1 (stereo not drawn)	i	62	i	i	i	i
O=C(Nc1ccc(F)cc1F)c1cc2nc3c(c(C(F)(F)F)n2n1)CCCC3	i	73.1	i	67.7	i	i
O=C(Nc1ccc(F)cc1)C(=O)c1c(O)[nH]c2ccc([N+](=O)[O-])cc12	i	i	i	i	i	i
COc1ccc(CC(=O)Nc2sc3c(c2C(N)=O)CCCC3)cc1	i	i	i	i	i	i
COc1ccc(C(=O)O/N=C(\N)c2ccccc2)cc1	i	81.5	i	i	i	i
COC(=O)c1[nH]c2ccccc2c1NC(=O)CN1CCN(C/C=C/c2ccccc2)CC1	i	i	i	i	i	i
COc1ccc(CNC(=O)C(c2ccncc2)N(C(=O)Cc2cccs2)c2ccccc2)cc1 (stereo not drawn)	i	i	i	i	i	i
Cc1ccnc(NC(=O)c2oc3ccccc3c2C)c1	i	51	i	i	i	i
O=[N+]([O-])c1c(Nc2ccc(O)cc2)cc(Cl)c2nonc12	-76	67	103	83	103	95
O=C(OCC(=O)N1CCCCCC1)c1ccc[nH]c1=O	i	i	i	i	i	i
CSc1ccccc1OCc1cc(C(=O)NCCC2=CCCCC2)no1	i	i	i	i	i	i
O=C(Nc1ccc(OCC(F)(F)C(F)F)c(C(F)(F)F)c1)c1ccccc1O	-50.7	i	i	i	i	i
CC(C)(C)c1cc(C(=O)N/N=C/c2ccccc2O)n(-c2ccccc2)n1	i	i	50	i	i	i
CCOC(=O)CNC(=O)CSc1nnc(NC(=O)c2ccc3c(c2)OCO3)s1	i	i	i	i	i	i
CC(C)Cc1nnc(NC(=O)c2ccc3c(c2)OCCO3)s1	i	i	i	i	i	i
c1ccc(CNc2nc(-c3ccccc3)nc3ccccc23)cc1	i	i	i	i	i	i
CC(C)c1ccc(C2c3[nH]c4ccccc4c3C[C@H]3C(=O)N(c4ccccc4C(=O)N4CCC[C@@H]4C(=O)O)C(=O)N23)cc1 (stereo partly drawn)	i	i	i	66	i	i
Cc1nc(N2CCN(C(=O)COc3ccccc3)CC2)c2c(C)c(C)sc2n1	i	50	i	i	i	i
O=C(NCCc1ccc(F)cc1)Nc1ccc([N+](=O)[O-])cc1	i	i	i	i	i	i
Cc1nc(C(=O)O)cc2c1[nH]c1ccccc12	i	i	i	i	i	i
COc1cccc2cc(C(=O)N3CCc4ccccc43)c(=O)oc12	i	50	i	i	i	i
CC(=O)c1cccc(NC(=O)CSc2nc(N3CCCCC3)nc(N3CCCCC3)n2)c1	i	54	i	57	i	i
CC1(C)OC(C(O)(c2ccccc2)c2ccccc2)[C@@H](C(O)(c2ccccc2)c2ccccc2)O1 (stereo partly drawn)	i	i	64	i	i	i
Cn1sccc1=O	i	i	i	i	i	i
CCOC(=O)C(C)(C)NS(=O)(=O)c1ccc(Cl)c([N+](=O)[O-])c1	i	i	i	i	i	i
COc1cccc(NC(=O)Cn2nnc(C(=O)NCCc3ccccc3)c2N)c1	i	i	i	i	i	i

Source: PubChem BioAssay
